Compounds without any hit were thinned out: in the full panel of roughly 79,000, 15% have a hit. Values without a mark were called inactive. Activity calls are given as the source filed them. Rule as the data show it: active = growth inhibition above about 70%; inactive = the rest.
Experiment: NCI Yeast Anticancer Drug Screen. Data for the sgs1 strain (AID 173);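 also: 0% = growth of vehicle-only control cultures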
Conditions: S. cerevisiae sgs1 mutant, stronger effect = higher value
Method: Growth inhibition of yeast strains with defined genetic alterations is measured as a screen for potential anti-cancer activity. Selected strains with alterations in DNA damage repair or cell cycle control were exposed to compounds and growth inhibition was measured relative to vehicle treated controls. The strain used in this assay is sgs1

| SMILES | growth inhibition (at 1.2 µM) | growth inhibition (at 3.7 µM) | growth inhibition (at 11.0 µM) | growth inhibition (at 33.0 µM) | growth inhibition (at 100.0 µM) |
| --- | --- | --- | --- | --- | --- |
| COc1cccc2c1C(=O)c1c(O)c3c(c(O)c1C2=O)CC(O)(C(O)CO)CC3OC1CC(N2CCOCC2)C(O)C(C)O1 (stereo not given) | 97% (active) | 97% (active) | 97% (active) | 98% (active) | 98% (active) |
| CCc1cc(O)c(Cl)c(C)c1Cl | -4% | 6% | 1% | 44% | 92% (active) |
| COc1ccc([N+](=O)[O-])c2c(NCCCN(C)C)c3ccccc3nc12 | 12% | 31% | 56% | 83% (active) | 90% (active) |
| Cc1ccc([N+]2=NC(c3ccccc3)=NN(c3ccccc3)C2)cc1 | 0% | 1% | 5% | 87% (active) | 97% (active) |
| CC(C)c1ccc(NC(=S)NC(=O)c2ccccc2)cc1 | -23% | -16% | 15% | 50% | 55% |
| Cc1cccc2c1nc1ccc(Cl)cc1[n+]2C | 3% | 13% | 89% (active) | 97% (active) | 97% (active) |
| CCCCOP(=O)(CCCP(=O)(OCCCC)OCCCC)OCCCC | -3% | -1% | 0% | 5% | 93% (active) |
| Cc1csc(=S)n1OC(=O)NC1CCCCC1 | -42% | 98% (active) | 99% (active) | 100% (active) | 99% (active) |

— PubChem BioAssay (NCI)
